From PubChem BioAssay AID1159580 (chemical genetic matrix, 2015)
Values joined by “and” are separate entries in the source; they are usually repeats but may differ in a detail not shown here. Equal values may be shown once. The whole screen tested about 5,500 compounds, of which about 2,000 (36%) were called active. Not shown: some 18% with an inconclusive outcome. Rule as the data show it: active = normalized growth mostly below about 0.91 (no sharp cut-off); inconclusive = no clear call, values can overlap the other calls; inactive = mostly above about 0.92. The list shows a part of the results.

Assay: chemical genetic growth profiling, strain panel (AID 1159580);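 also: tested at 20 µM; growth read once vehicle control cultures reached saturation at 30 °C; 1 = growth at the plate median or of vehicle wells; lower values mean less growth of the strain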
Conditions: S. cerevisiae deletion strains, growth OD

Measured: normalized growth

CCCCC1C(=O)N(c2ccccc2)N(c2ccccc2)C1=O
inactive: locus YAL013W, strain DEP1, hits give low values 0.971 and 0.998 | locus YAL021C, strain ccr4, hits give low values 0.999 | locus YAL026C, strain drs2, hits give low values 0.982 | locus YAL030W, strain snc1, hits give low values 0.987 | locus YAL040C, strain CLN3, hits give low values 0.963 | locus YBL061C, strain skt5, hits give low values 0.997 | locus YBR009C, strain hhf1, hits give low values 1.01 | locus YBR021W, strain FUR4, hits give low values 1.01 | locus YBR023C, strain chs3, hits give low values 0.998 | locus YBR171W, strain sec66, hits give low values 0.977 | locus YBR229C, strain ROT2, hits give low values 0.983 | locus YBR231C, strain swc5, hits give low values 1 | locus YBR279W, strain paf1, hits give low values 1.02 | locus YCL011C, strain gbp2, hits give low values 1 | locus YCL016C, strain dcc1, hits give low values 1 | locus YCL029C, strain bik1, hits give low values 1.01 | locus YCL061C, strain MRC1 (second series), hits give low values 0.998 | locus YCL061C, strain MRC1, hits give low values 0.983 | locus YCL069W, strain vba3, hits give low values 0.999 | locus YCR088W, strain abp1, hits give low values 0.985 | locus YDL005C, strain med2, hits give low values 1 | locus YDL035C, strain GPR1, hits give low values 0.989 | locus YDL040C, strain nat1, hits give low values 0.99 | locus YDL074C, strain BRE1, hits give low values 1.02 | locus YDL101C, strain DUN1, hits give low values 1.01 | locus YDL134C, strain PPH21, hits give low values 0.986 | locus YDL185W, strain tfp1, hits give low values 0.994 | locus YDL192W, strain arf1, hits give low values 0.988 | locus YDR001C, strain nth1, hits give low values 0.984 | locus YDR069C, strain doa4, hits give low values 0.982 | locus YDR101C, strain arx1, hits give low values 1.01 | locus YDR137W, strain rgp1, hits give low values 0.915 | locus YDR150W, strain NUM1, hits give low values 0.99 and 0.997 | locus YDR159W, strain sac3, hits give low values 0.972 | locus YDR162C, strain NBP2, hits give low values 0.976 | locus YDR195W, strain ref2 0.992 | locus YDR297W, strain sur2, hits give low values 0.989 | locus YDR318W, strain mcm21, hits give low values 1.01 | locus YDR334W, strain swr1, hits give low values 0.994 | locus YDR335W, strain msn5, hits give low values 0.997 | locus YDR363W, strain ESC2, hits give low values 1.03 | locus YDR388W, hits give low values 1 | locus YDR392W, strain spt3, hits give low values 0.969 | locus YDR502C, strain sam2, hits give low values 0.986 | locus YEL003W, strain gim4, hits give low values 1 | locus YEL037C, strain rad23, hits give low values 0.991 | locus YEL061C, strain CIN8 (second series), hits give low values 0.983 | locus YEL061C, strain CIN8, hits give low values 0.981 | locus YER002W, strain NOP16, hits give low values 0.974 | locus YER015W, strain faa2, hits give low values 0.998 | locus YER016W, strain bim1, hits give low values 0.99 | locus YER110C, hits give low values 0.993 | locus YER111C, strain swi4, hits give low values 0.979 | locus YER155C, strain BEM2 (second series), hits give low values 1.03 | locus YER155C, strain BEM2, hits give low values 1.01 | locus YER167W, strain BCK2, hits give low values 0.987 | locus YFR010W, strain ubp6, hits give low values 0.991 | locus YGL078C, strain dbp3, hits give low values 1.01 | locus YGL086W, strain mad1, hits give low values 0.963 | locus YGL167C, strain pmr1, hits give low values 0.977 | locus YGL173C, strain kem1, hits give low values 0.983 | locus YGL227W, strain vid30, hits give low values 1 | locus YGL240W, strain doc1, hits give low values 1.01 | locus YGL248W, strain PDE1, hits give low values 0.991 | locus YGL253W, strain hxk2, hits give low values 0.994 | locus YGR078C, strain PAC10, hits give low values 1.02 and 0.981 | locus YGR135W, strain pre9, hits give low values 0.994 | locus YGR229C, strain SMI1, hits give low values 0.983 and 1 | locus YGR252W, strain gcn5, hits give low values 0.922 | locus YHR013C, strain ard1, hits give low values 0.992 | locus YHR027C, strain rpn1, hits give low values 0.99 | locus YHR030C, strain SLT2, hits give low values 0.992 and 0.937 | locus YHR079C, strain IRE1 (second series), hits give low values 1 | locus YHR079C, strain IRE1, hits give low values 0.917 | locus YHR094C, strain hxt1, hits give low values 0.991 | locus YHR129C, strain ARP1, hits give low values 0.994 | locus YHR142W, strain chs7, hits give low values 1.03 | locus YHR200W, strain rpn10, hits give low values 1 | locus YIL066C, strain RNR3, hits give low values 0.991 | locus YIL073C, strain SPO22, hits give low values 1.01 | locus YIL125W, strain kgd1, hits give low values 0.98 | locus YIR030C, strain dcg1, hits give low values 0.993 | locus YJL092W, strain hpr5, hits give low values 0.985 | locus YJL095W, strain BCK1 (second series), hits give low values 0.996 | locus YJL095W, strain BCK1, hits give low values 1.03 and 0.938 | locus YJL115W, strain asf1, hits give low values 0.99 | locus YJL129C, strain trk1, hits give low values 0.999 | locus YJL134W, strain LCB3, hits give low values 0.977 | locus YJL154C, strain vps35, hits give low values 0.991 | locus YJL164C, strain tpk1, hits give low values 1.01 | locus YJL166W, strain qcr8, hits give low values 1.01 | locus YJL168C, strain set2, hits give low values 0.988 | locus YJL187C, strain SWE1 (second series), hits give low values 1.01 | locus YJL187C, strain SWE1, hits give low values 0.988 | locus YJR043C, strain POL32, hits give low values 1.04 | locus YJR066W, strain TOR1, hits give low values 0.915
